Screening data: PubChem BioAssay, Broad Institute
A selection: hits, their analogues and other compounds. The true share with any hit is near 4%.
Statin myotox sup: protects C2C12 myotubes from simvastatin toxicity. ATP luminescence, 48 h; scaled: DMSO 0, geranylgeraniol control 100. rescue of ATP level, % at 7.49 µM. 330,000 tested, 0.78% active. AID 602340;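 active means mean ATP rescue above about 67%, or every replicate alone reaching that limit, limit read from the data, passing the limit was not always enough; inconclusive means no clear call, values can overlap the other calls; inactive means mean under the limit and some replicate under it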;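 further: myotubes were challenged with 10 µM simvastatin during compound exposure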
Wnt bcat act: activates Wnt/beta-catenin signaling in a reporter cell assay; AID 743398; 300,000 tested, 1.2% active; activation, % at 9.35 µM; activator, plate reader; in the data active means activation above about 30%, passing the limit was not always enough; inconclusive means no clear call, values can overlap the other calls
MITF TRPM1 HTS: increases MITF-driven TRPM1 promoter luciferase signal. AID 588334. activation, % at 12.5 µM. SK-MEL-5 TRPM1-promoter luciferase, 24 h; % of positive control, neutral wells = 0. 300,000 tested, 0.75% active;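 active means mean activation of at least 80% with every replicate also reaching 80%; inconclusive means mean reaches 80% but some replicate falls short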
LMP1 NFkB inh: inhibitors of Epstein-Barr LMP1-induced NF-kappaB reporter. inhibition, % at 12.5 µM. LMP1-induced NF-kappaB luciferase reporter cells, luminescence. 350,000 tested, 0.69% active. AID 504558; in the data active means inhibition above about 41%; inconclusive means no clear call, values can overlap the other calls
TRPM1 prom inh: MITF TRPM1 promoter inhibition in SK-MEL-5 cells | SK-MEL-5 TRPM1 promoter luciferase, 24 h | inhibition, % at 12.5 µM | 330,000 tested, 0.83% active | AID 488899;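 active means mean inhibition across replicates of 60% or more, whatever share of single replicates reaches that level; inconclusive means some that reach 60%, reason not given; inactive means mean inhibition across replicates below 60%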
esBAF inh: blocks esBAF chromatin remodeling in mouse ES cells. Bmi1-luciferase knock-in reporter, 24 h; 100% = twice the neutral-well signal. 350,000 tested, 2% active. reporter increase, % at 12.5 µM. AID 602393; in the data active means activation above about 40%; inconclusive means no clear call, values can overlap the other calls;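 further: a rise in the Bmi1 reporter signal indicates esBAF inhibition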
Each line names hits and unclear results; the compound was inactive in the other large screens; ! = not confirmed by another sample.

CCOC(=O)c1cc(NC(=O)c2cnccn2)cc(C(=O)OCC)c1	none (no result: Wnt bcat act)
Clc1ccc2oc(-c3ccccn3)nc2c1	none (no result: Statin myotox sup, Wnt bcat act, esBAF inh)
CCn1ncc(Br)c1C(=O)Nc1ccccc1OC	none (no result: Statin myotox sup, esBAF inh)
O=[N+]([O-])c1ccc(CSc2nc3ccccc3[nH]2)cc1	MITF TRPM1 HTS inconclusive, esBAF inh 72.4
Cc1cccc(NC(=O)Nc2ccc(S(N)(=O)=O)cc2)c1	none (no result: Statin myotox sup, MITF TRPM1 HTS, LMP1 NFkB inh, TRPM1 prom inh, esBAF inh)
O=C1CCC2CN3CCc4c([nH]c5ccccc45)C3CC2C1 (stereo not drawn)	none (no result: MITF TRPM1 HTS, TRPM1 prom inh)
CCc1ccc(/C=C2\Oc3ccc(C(=O)OC)cc3C2=O)cc1	none (no result: Statin myotox sup, esBAF inh)
COC(=O)c1ccccc1NC(=O)c1cc(OC)cc(OC)c1	none (no result: MITF TRPM1 HTS)
CCn1c(C)nc2cc(C(=O)N/N=C/c3ccccc3C)ccc21	none
COCCN(C(=O)CCc1ccc(OC)cc1)c1nnc(-c2ccncc2)s1	none (no result: Statin myotox sup, esBAF inh)
Cc1ccc(Nc2nnc(SCC(=O)NCC3CCCO3)s2)cc1 (stereo not drawn)	none
CCOc1cccc(C(=O)Nc2ccc3c(c2)OCCO3)c1	Wnt bcat act 42 (no result: MITF TRPM1 HTS)
COc1cccc(C(=O)Nc2nnc(-c3ccc(OC)cc3OC)s2)c1	none (no result: MITF TRPM1 HTS, TRPM1 prom inh)
O=C(Nc1nccs1)c1sc2ccccc2c1Cl	none (no result: Wnt bcat act, esBAF inh)
CCCN(CCC)CCCNC(=O)c1ccc2c(Cl)c3c(nc2c1)CCC3	none (no result: MITF TRPM1 HTS)
CCN(CC)C(=S)SCC(=O)c1ccc(Br)cc1	esBAF inh 83.2
S=c1[nH]nc(C2CCCCC2)n1/N=C/c1ccc(Cl)cc1	none
C[C@@H]1CCCCCCCCC(=O)OCCN(C(=O)OC(C)(C)C)[C@H](C)CCCCCCCCC(=O)OCCN1C(=O)OC(C)(C)C	none
Nc1c(-c2ccc(Cl)cc2)cnc2c(-c3ccc(F)cc3)cnn12	Wnt bcat act 45.6, MITF TRPM1 HTS 111.2, esBAF inh inconclusive
CCS(=O)(=O)c1nnnn1-c1ccccc1S(C)(=O)=O	LMP1 NFkB inh 51
COc1ccc(OC(C)C(=O)N2CC(C)OC(C)C2)cc1 (stereo not drawn)	none
CC(=O)Nc1nc(-c2ccc3c(c2)CCN3C(=O)C2CC2)c(C)s1	LMP1 NFkB inh 82
COc1cccc(C2C(C(=O)c3ccc(C)o3)=C(O)C(=O)N2c2cc(C)on2)c1 (stereo not drawn)	none
COc1ccc(-c2cc(C(=O)NC3CCCC3)no2)cc1OC	none (no result: Statin myotox sup, Wnt bcat act, esBAF inh)
CC(=O)Nc1ccc2nc(C3CC3)n(Cc3ccc(Cl)cc3)c(=O)c2c1	esBAF inh 74.9
Cc1ccc(SCc2cn3cc(Cl)ccc3n2)cc1	Wnt bcat act 35 (no result: Statin myotox sup, MITF TRPM1 HTS, esBAF inh)
O=C(Nc1nccs1)c1sc2cc(Cl)ccc2c1Cl	Wnt bcat act 75.9, esBAF inh 57.0 (no result: MITF TRPM1 HTS)
Cc1noc(C)c1NC(=O)Nc1ccc2c(c1)C(=O)N([C@@H](C)CO)C[C@H](C)[C@H](CN(C)S(=O)(=O)c1ccc(F)cc1)OCCCC[C@H](C)O2	none (no result: Statin myotox sup, Wnt bcat act, MITF TRPM1 HTS, LMP1 NFkB inh, TRPM1 prom inh)
N#CC1=C(N)C(C#N)(C#N)C(c2cccnc2)C2CC(c3ccccc3)CC=C12 (stereo not drawn)	LMP1 NFkB inh 55 (no result: Statin myotox sup, Wnt bcat act, esBAF inh)
O=C(O)C(=O)/C(=C\c1ccccc1)c1ccc2ccccc2n1	none (no result: Wnt bcat act)
CC(Sc1nc2ccccc2s1)C(=O)NCc1ccc2c(c1)OCO2 (stereo not drawn)	esBAF inh 52
CCc1sc(C(=O)Nc2ncccc2O)cc1C	Wnt bcat act inconclusive, LMP1 NFkB inh 52
COc1ccc(C2CC(=O)c3cc(OC)c(OC)cc32)cc1OC (stereo not drawn)	none (no result: Statin myotox sup, MITF TRPM1 HTS, esBAF inh)
CCC(=O)NC(=S)Nc1ccc(NC(=O)c2cccc([N+](=O)[O-])c2C)cc1	none (no result: Statin myotox sup, Wnt bcat act, esBAF inh)
COc1ccc(N(CC(=O)N/N=C/c2ccc(F)cc2)S(=O)(=O)c2ccccc2)cc1	none
CCOC(=O)c1ccc2nc(NC(=O)C(C)C)sc2c1	Wnt bcat act inconclusive (no result: MITF TRPM1 HTS, TRPM1 prom inh)
CC(=O)Nc1ccc(NC(=O)CSc2nnc(C3CC3)n2C)cc1	Statin myotox sup 127.2 (no result: MITF TRPM1 HTS)
C[C@H]1CCC[C@@]2(O[C@H](CCO)C[C@H](O)[C@H]2O)O1	none
O=[N+]([O-])c1ccc(C(O)CSC(=S)N2CCCCC2)cc1 (stereo not drawn)	esBAF inh 45
COc1ccc(NC(=O)c2cc(-c3ccccc3Cl)no2)cc1	none (no result: Statin myotox sup, Wnt bcat act, esBAF inh)
COc1ccccc1C(=O)NC(=O)CSc1nnc(N)s1	LMP1 NFkB inh 42
CCCC(=O)Nc1ccc2c(c1)OC[C@@H](C)N(C(=O)c1cccnc1)C[C@H](C)[C@H](OC)CN(C)C2=O	none (no result: Wnt bcat act, MITF TRPM1 HTS, LMP1 NFkB inh, TRPM1 prom inh)
CCOC(=O)c1nn(-c2ccc(F)cc2)cc1O	MITF TRPM1 HTS 92 (no result: Statin myotox sup, esBAF inh)
CCCCCCC[C@@H](C/C=C/CCC(=O)N(C)C/C(=C/Cl)C/C(=C\C(=O)N1C[C@H](O)CC1=O)OC)OC	none
N/C(=N\OC(=O)COc1ccc(Br)cc1Cl)c1ccncc1	Wnt bcat act 67, MITF TRPM1 HTS 130 (no result: Statin myotox sup, esBAF inh)
CC1CCC2(CC1)NC(=O)N(Cc1cccc(C(F)(F)F)c1)C2=O (stereo not drawn)	Wnt bcat act 92 (no result: Statin myotox sup, esBAF inh)
Clc1ccc(-n2ncc3c(NCc4cccnc4)ncnc32)cc1Cl	esBAF inh 65.1
O=C(Nc1ccc(N2CCCC2)c(Cl)c1)c1ccc([N+](=O)[O-])o1	TRPM1 prom inh 73 (no result: Statin myotox sup, esBAF inh)
CC(C)NC(=O)Nc1ccc2c(c1)C(=O)N([C@@H](C)CO)C[C@H](C)[C@@H](CN(C)Cc1ccccc1)OCCCC[C@@H](C)O2	none (no result: Wnt bcat act, MITF TRPM1 HTS, LMP1 NFkB inh, TRPM1 prom inh)
COc1cc2sc3ccc(C#Cc4ccccn4)cc3c(=O)c2cc1OC	none
CCCC(=O)N(C)c1nnc(-c2ccc(OC)cc2)s1	Wnt bcat act 34
CC(O)(c1ccccc1)c1nc(-c2cc3ccccc3o2)cs1 (stereo not drawn)	esBAF inh 49 (no result: MITF TRPM1 HTS, LMP1 NFkB inh, TRPM1 prom inh)
O=C(C=Cc1ccccc1)c1ccc([N+](=O)[O-])cc1	LMP1 NFkB inh 56.3
Cc1c(C(=O)N2c3ccccc3CC2C)oc2ccccc12 (stereo not drawn)	Wnt bcat act 51, esBAF inh 85
COc1ccc(-c2cc(C(=O)NCC3CCCO3)on2)cc1OC (stereo not drawn)	none
CN(C)c1ccc(C(=O)N2CCN(c3cc(C(F)(F)F)nc4ccccc34)CC2)cc1	Wnt bcat act 55
COCc1cc(=O)[nH]c(N2CCN(c3ccccc3OC)CC2)n1	none (no result: MITF TRPM1 HTS)
Cc1nc2c(nc1C)C(=O)c1ccccc1C2=O	TRPM1 prom inh 105 (no result: Statin myotox sup, MITF TRPM1 HTS, esBAF inh)
O=C(CCc1n[nH]c(=O)[nH]c1=O)N/N=C/c1ccco1	none
O=C(CSc1ncc(-c2ccccc2)[nH]1)Nc1ccccc1F	MITF TRPM1 HTS 88, esBAF inh inconclusive
Cc1sccc1/C=N/NC(=O)c1ccco1	none
CC(=O)c1cccc(OCc2cc(C(=O)N(C)Cc3cnccn3)no2)c1	MITF TRPM1 HTS 96 (no result: Statin myotox sup, esBAF inh)
CSc1nc(N2CCOCC2)c2c3c(sc2n1)CCC3	Statin myotox sup 98
O=C(CCCCCN1C(=O)[C@@H]2Cc3ccccc3CN2C1=O)Nc1ccccc1F	none
Nc1ccccc1SCC(=O)N1CCc2ccccc21	none
COc1ccc(-c2csc(N(Cc3ccco3)C(=O)c3cccs3)n2)cc1	Wnt bcat act 41
COCCOC(=O)c1c(C)oc2ccc(OCc3ccccc3)cc12	none (no result: Statin myotox sup, esBAF inh)
CCOCCCNC(=O)CN1C(=O)CSc2ccc(S(=O)(=O)N3CCOCC3)cc21	none
O=C(Nc1ccc2[nH]ccc2c1)c1cccs1	MITF TRPM1 HTS 106
CC(=O)N1N=C(c2ccc(Br)cc2)CC1c1ccc(Br)cc1 (stereo not drawn)	esBAF inh 61.5 (no result: MITF TRPM1 HTS, TRPM1 prom inh)
COc1ccc(/C=N/Nc2ccccn2)cc1O	Wnt bcat act 48, MITF TRPM1 HTS 85
COCCNC(=O)c1ccc2c(Cl)c3c(nc2c1)CCC3	Wnt bcat act 35.9, MITF TRPM1 HTS 100.0, esBAF inh inconclusive
Cc1nc2ccccn2c1/C(O)=C1\C(=O)C(=O)N(CCN2CCOCC2)C1c1cccnc1 (stereo not drawn)	none (no result: Statin myotox sup, Wnt bcat act, esBAF inh)
O=C1C2CCCN2C(c2cccs2)N1c1ccc(F)cc1 (stereo not drawn)	none
Cc1ccc(C(=O)c2ccc(O)cc2)cc1C	esBAF inh inconclusive (no result: MITF TRPM1 HTS)
CCOc1cc(NC(=O)C2CC2)c(OCC)cc1NC(=O)c1ccccn1	Statin myotox sup 121.0 (no result: MITF TRPM1 HTS)
CC(C(=O)N(C)Cc1ccccc1)N1CCN(C/C=C/c2ccccc2)CC1 (stereo not drawn)	none (no result: Statin myotox sup, esBAF inh)
